Screening results as filed in PubChem.
Mcl1-Bid inh – Mcl-1/Bid interaction inhibition; Q07820; TR-FRET Mcl-1/Bid-Dy647 peptide binding, 1536-well; inhibition, % at 21.7 µM; actives 0.97% (n = 220,000); AID 1021;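 active means compounds that cut the binding signal by more than half at the single screening dose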;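 further: His-tagged Mcl-1 with europium anti-His antibody binding Bid BH3 peptide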
Target sequence (Q07820 whole entry, looked up): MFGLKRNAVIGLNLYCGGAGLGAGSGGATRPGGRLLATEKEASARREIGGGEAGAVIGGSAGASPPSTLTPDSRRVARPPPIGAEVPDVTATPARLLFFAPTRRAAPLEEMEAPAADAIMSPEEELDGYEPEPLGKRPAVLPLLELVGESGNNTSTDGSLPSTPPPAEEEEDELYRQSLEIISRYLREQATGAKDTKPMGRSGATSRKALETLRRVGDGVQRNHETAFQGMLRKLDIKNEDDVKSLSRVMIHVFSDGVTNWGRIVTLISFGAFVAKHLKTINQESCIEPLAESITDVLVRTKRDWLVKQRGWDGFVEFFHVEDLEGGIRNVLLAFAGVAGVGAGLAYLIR
eIF4E 4G PPI – blocks eIF4E binding to eIF4G. TR-FRET eIF4E-eIF4GI(517-606) binding, 2 h. actives 0.37% (n = 220,000). P63073+Q04637. AID 782. inhibition, % at 21.7 µM
NCF1 inh – blocks human p47phox regulatory protein of NADPH oxidases; P14598; p47phox/p22phox peptide binding, fluorescence polarization, 2 h; inhibition, % at 24.7 µM; actives 0.53% (n = 220,000); AID 1274
14-3-3 Bad PPI – disrupts binding of bovine 14-3-3 zeta to phospho-Bad peptide | P63103 | TR-FRET 14-3-3zeta/Dy647-pBad peptide displacement, 1 h | inhibition, % at 21.7 µM | actives 0.71% (n = 220,000) | AID 781;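 active means inhibition above about 70%, limit read from the data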
Target sequence (P63103 whole entry, looked up): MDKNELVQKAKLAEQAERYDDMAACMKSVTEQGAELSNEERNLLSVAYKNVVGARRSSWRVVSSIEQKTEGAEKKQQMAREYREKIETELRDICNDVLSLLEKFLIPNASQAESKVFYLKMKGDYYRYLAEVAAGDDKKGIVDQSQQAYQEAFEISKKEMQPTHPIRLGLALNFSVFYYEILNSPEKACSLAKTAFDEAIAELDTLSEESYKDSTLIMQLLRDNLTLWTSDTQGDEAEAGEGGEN
Bim-Mcl-1 – inhibitors of Bim-Mcl-1 interaction, human; actives 0.1% (n = 190,000); Bead-based flow cytometry, Bim peptide-Mcl-1 binding; inhibition, % at 10 µM; Q07820; AID 1009; in the data active means inhibition above about 40%
Mcl1 Noxa PPI – Mcl-1/Noxa interaction inhibition; Q07820; actives 1.5% (n = 220,000); inhibition, % at 21.7 µM; TR-FRET Mcl-1/Noxa peptide binding, 2 h;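 active means compounds that cut the protein-peptide binding signal by more than 50% relative to plate controls in a single-dose test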;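 further: His-tagged Mcl-1 with rhodamine Noxa BH3 peptide and terbium anti-His antibody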
Large screens that a line does not name were inactive; [ ] = dose if it differs, or a comment. The list is not random: actives were taken first. Their share in the collection is about 3.4%.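 How the source made its calls, unless noted: active means inhibition above about 30% (limit read from the data); inactive means the rest.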

COc1ccc(S(=O)(=O)N2CCN(Cc3c[nH]c4ccccc34)CC2)cc1	none
CN(CC(=O)O/N=C(\N)c1ccc([N+](=O)[O-])cc1)S(=O)(=O)c1ccccc1	Bim-Mcl-1 95, Mcl1 Noxa PPI 83
COC(=O)c1cccc(C23CC4(C2)[C@H](CN(Cc2cccnc2)[C@@H]4c2ccccc2)C3c2ccc(C(F)(F)F)cc2)c1 (stereo not given in full)	none (no result: Bim-Mcl-1)
NS(=O)(=O)c1ccc(CCNC(=O)CN2CCCCCC2)cc1	none
Cc1ccc2cc(CCl)c(Cl)nc2c1	none (no result: Bim-Mcl-1)
CC(C)CNC(=O)C1CCN(Cc2ccc(OCc3ccccc3)cc2)CC1	none
CCc1ccc2nc(N3C(=O)C(O)=C(C(=O)c4ccco4)C3c3cccs3)sc2c1 (stereo not given)	Mcl1 Noxa PPI 53
Nc1cccnc1Sc1cc(Cl)c(Cl)cc1Cl	Mcl1 Noxa PPI 87.8
c1ccc2c(c1)oc1c(Nc3ccc4c(c3)OCCO4)ncnc12	14-3-3 Bad PPI 76[fluorescence artefact?]
O=C(CSc1nc2ccc(Cl)cc2[nH]1)c1ccc2c(c1)OCO2	none
COc1ccc(C(=O)NCCCOc2cccc(NC(C)=O)c2)cc1	none (no result: Bim-Mcl-1)
O=C(Nc1cccc(Cl)c1)Nc1nnc(-c2ccncc2)s1	14-3-3 Bad PPI 81.0, Mcl1 Noxa PPI 90.8
CC(C)(C)NC(=O)NCC1CCCC1NC(=O)NC(C)(C)C (stereo not given)	none (no result: Bim-Mcl-1)
O=C(C(c1ccccc1)c1ccccc1)N1CCN(Cc2ccncc2)CC1	14-3-3 Bad PPI 75
FC(F)(F)c1nc(-c2cccs2)ncc1-c1nnnn1-c1ccc(Cl)cc1	Mcl1-Bid inh 64.8
Cn1cc(CN2C[C@]3(C)C[C@H]2CC(C)(C)C3)c(-c2ccc3c(c2)OCCO3)n1	Bim-Mcl-1 50
O=C(O)CSc1ccccn1	eIF4E 4G PPI 33
N#CC(=C=[N-])c1nc2ccccc2nc1-[n+]1cccc(NC(=O)c2ccc(F)cc2)c1	none (no result: Bim-Mcl-1)
CN(NC1OC(=O)c2ccccc21)c1ccccc1[N+](=O)[O-] (stereo not given)	none (no result: Bim-Mcl-1)
O=C(O)C1CC(c2ccccc2)=NO1 (stereo not given)	none
COC(=O)/C=C1/SC(=Nc2ccc(C)cc2C)NC1=O	Mcl1-Bid inh 98
COc1ccc(/C=N/N=C2/CC(C)(C)Cc3n[nH]c(=O)cc32)cc1	none
Cc1ccc(-c2n[nH]c(=S)n2C)cc1Cl	Mcl1 Noxa PPI 53
Cc1cnc(NC(=O)c2ccc(-c3nc4ccccc4s3)o2)s1	eIF4E 4G PPI 59[fluorescence artefact?]
O=C(CSc1nc2ccc(Cl)cc2[nH]1)N1CCN(C(=O)c2ccco2)CC1	Mcl1 Noxa PPI 57
COC(=O)N/N=C/c1cn(Cc2ccccc2F)c2ccccc12	none (no result: Bim-Mcl-1)
Cc1csc(NC(=O)CSc2nc3sc(C)c(C)c3c(=O)[nH]2)n1	Mcl1-Bid inh 63
CC(/C=N/N1CCN(c2ccc(C)cc2)CC1)=C\c1ccccc1	none
O=C(NCc1cccnc1)/C(=C/c1ccc(-c2cccc(Cl)c2)o1)S(=O)(=O)c1ccccc1	Mcl1-Bid inh 57
O=C(Nc1nc(-c2ccc3c(c2)OCCO3)cs1)C1CCCC1	none
O=C(O)c1ccccc1C(=O)Nc1nccs1	eIF4E 4G PPI 72
O=c1c(-c2cnn(-c3ccccc3)c2)coc2cc(O)ccc12	Mcl1 Noxa PPI 57.4
Cc1ccccc1N1CCN(C(=O)c2ccccc2NC(=O)c2ccccc2C(=O)O)CC1	none
CCOC(=O)c1sc(NC(=O)CSC(=S)N2CCN(C)CC2)nc1C	none (no result: Bim-Mcl-1)
COc1cc(NC(=S)NC(=O)c2ccccc2F)ccc1NC(=O)c1ccco1	Mcl1-Bid inh 53
Cc1cnc(C(=O)Nc2ccc(C(=O)N3CCCCC3)cc2)cn1	Mcl1 Noxa PPI 56
O=[N+]([O-])c1ccccc1/C=C/C=N/n1c(-c2ccccc2F)n[nH]c1=S	none (no result: Bim-Mcl-1)
COc1ccc(-c2nnn(CC(=O)NCc3ccccc3)n2)cc1OC	none
Cc1[nH]n(-c2ccccc2)c(=S)c1C=Nc1ccc([N+](=O)[O-])cc1	NCF1 inh 87
COc1nc(Nc2ccc([N+](=O)[O-])cc2)nc(NC2CCCCC2)n1	none
COCCNC(=O)COC(=O)c1ccc(OCC(=O)Nc2ccccc2OC)c(OC)c1	none
Cc1cc(NC(=O)CSc2nnc(NC(=O)C3CC(=O)N(c4ccccc4C)C3)s2)no1 (stereo not given)	none
O=S(=O)(NCC1CCCO1)c1ccc(Cl)nc1 (stereo not given)	none (no result: Bim-Mcl-1)
CCOC(=O)N1CCN(C(=O)CSc2ccc3nnc(CCNC(=O)c4ccc(OC)cc4)n3n2)CC1	Mcl1-Bid inh 89
O=C(/C=N/O)Nc1ccc(F)cc1	eIF4E 4G PPI 53
CCc1cc2cc3c(cc2nc1SCC(=O)Nc1cc(C)on1)OCO3	14-3-3 Bad PPI 82
Cc1nc(N)nc(N)c1/C=C/C(C)(C)c1ccc(Cl)cc1	none
CCSc1ccccc1C(=O)NCc1cccnc1	none
N#CC(C#N)=C1C=CC=CN1/C(=C\c1ccccc1)C(=O)c1cccs1	Mcl1 Noxa PPI 63
CCN(CC)c1ccc(NC(=O)c2nc3nc(C)cc(C(F)F)n3n2)cc1	Mcl1 Noxa PPI 58
O=C(O)CCCNc1cc(N2CCC3(CC2)OCCO3)c2noc3c2c1C(=O)c1ccccc1-3	Mcl1 Noxa PPI 89
O=C(CCCCn1c(=O)c2ccccc2n(Cc2ccccc2)c1=O)NC1CCN(Cc2ccccc2)CC1	none
COC(=O)c1cc(Br)c(=O)n(-c2ccc(F)cc2)c1	NCF1 inh 31
COc1cc([N+](=O)[O-])cc2cc(C(=O)N3CCCC3)c(=O)oc12	none
O=C(N=Nc1c(O)[nH]c2ccccc12)c1cc(NS(=O)(=O)c2cccs2)cc(NS(=O)(=O)c2cccs2)c1	14-3-3 Bad PPI 80, Mcl1 Noxa PPI 57
CC(=O)c1cccc(NC(=O)N2CCCC2C(=O)Nc2ccc3c(c2)OCO3)c1 (stereo not given)	none
CCc1nc(NCc2ccco2)c2oc3ccccc3c2n1	14-3-3 Bad PPI 81
CCOc1ccccc1-c1c2cc(O)c(=O)cc-2oc2cc(O)c(O)cc12	Mcl1 Noxa PPI 59
Cc1ccccc1N1CC(=O)N(c2ccccc2C)CC1=O	none
COc1cc(/C=C2\CC/C(=C\c3cc(OC)c(O)c(OC)c3)C2=O)cc(OC)c1O	eIF4E 4G PPI 40[fluorescence artefact?], Mcl1 Noxa PPI 101
Cc1ccc(S(=O)(=O)CCSc2cccc(C(=O)Nc3ccccc3C(=O)O)c2)cc1	Mcl1 Noxa PPI 68
Cc1ccc(-c2cc(Cc3ccc(F)cc3)c(=O)[nH]n2)cc1	none (no result: Bim-Mcl-1)
O=C(NCc1cccc(C(F)(F)F)c1)C1CC(c2ccccc2C(F)(F)F)=NO1 (stereo not given)	none (no result: Bim-Mcl-1)
O=C(O)C(O)c1ccco1 (stereo not given)	Mcl1 Noxa PPI 67.3
CC(=O)N(CN1C(=O)CCC1=O)c1ccc(Cl)c(Cl)c1	14-3-3 Bad PPI 82
